# Reference: article PMC5515408, “Sequence-specific DNA binding by MYC/MAX to low-affinity non-E-box motifs”
# Whole data set: some 5,000 sequences, median “log2 normalized fluorescence” near 0.089, cut for the highest 2% near 0.81. Shown is part of a subset that was picked to be rich in the highest values.
# Target: MYC (p64);MAX (p21), in MYC:MAX (human;human, UniProt P01106-1;P61244-2 1-439;1-151, |)
# Experiment: protein-binding microarray (anti-MAX antibody); PBM: 15 mM Tris-HCl pH 7.5, 100 mM KCl, 0.075% NP40, 7.5 mM beta-mercaptoethanol, 375 ng/ul BSA, 8 ng/ul poly(dA-dT):(dA-dT), 550 ng complex, 60 min, room tempe; high values mean tight binding
# Conditions: protein: recombinant;recombinant; tags: 6xHis;6xHis; copies: 1;1; label: 3' end of printed strand (linker) attached to glass slide; dsDNA, one strand shown
# How it was run: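 For each of ~5000 unique double-stranded 12-nt sequences, spotted in triplicate on a custom Agilent glass array, binding of His-tagged human MYC:MAX or MAX:MAX dimers is reported as log2 normalized fluorescence. The dimers (550 ng, E. coli-expressed) were incubated for 60 min at room temperature in Tris-KCl buffer, pH 7.5, with NP40, BSA and poly(dA-dT) competitor. Detection used anti-MAX and secondary antibodies with a 543 nm scan.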
# MYC (p64);MAX (p21), in MYC:MAX, sequence (P01106 16-454, chain 1 of 2): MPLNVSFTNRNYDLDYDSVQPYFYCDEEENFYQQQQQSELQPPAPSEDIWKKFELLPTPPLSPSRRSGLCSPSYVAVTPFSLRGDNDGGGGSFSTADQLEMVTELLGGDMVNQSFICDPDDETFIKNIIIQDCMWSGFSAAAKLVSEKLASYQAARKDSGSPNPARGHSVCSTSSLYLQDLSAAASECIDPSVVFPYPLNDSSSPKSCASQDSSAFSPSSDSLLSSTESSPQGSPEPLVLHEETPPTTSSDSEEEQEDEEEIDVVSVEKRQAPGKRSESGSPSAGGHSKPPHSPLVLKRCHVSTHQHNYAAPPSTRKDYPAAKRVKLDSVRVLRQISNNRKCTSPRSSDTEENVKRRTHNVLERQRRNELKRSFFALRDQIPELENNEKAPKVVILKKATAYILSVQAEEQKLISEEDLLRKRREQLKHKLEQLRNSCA
# MYC (p64);MAX (p21), in MYC:MAX, sequence (P61244 other isoform, or with tags, fused parts or gaps |, chain 2 of 2): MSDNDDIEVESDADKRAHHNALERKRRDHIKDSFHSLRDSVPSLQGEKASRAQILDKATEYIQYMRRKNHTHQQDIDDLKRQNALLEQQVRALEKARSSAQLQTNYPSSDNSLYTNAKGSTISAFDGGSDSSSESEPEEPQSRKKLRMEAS
row,Sequence,binding signal
1,CCGGCTCCCACGTGGTATTAATAGCTAAGATTACTATATCGACG,0.763 log2 normalized fluorescence
2,CCGGCTGACACGTGAGATTAATAGCTAAGATTACTATATCGACG,0.826 log2 normalized fluorescence
3,CCGGCTGACACGTGCTATTAATAGCTAAGATTACTATATCGACG,0.869 log2 normalized fluorescence
4,CCGGCCGACACGTTGTTTTAATAGCTAAGATTACTATATCGACG,0.661 log2 normalized fluorescence
5,CCGGCCGGCACGTGGTATTAATAGCTAAGATTACTATATCGACG,0.723 log2 normalized fluorescence
6,CCGGCTGAGCATGCGTATTAATAGCTAAGATTACTATATCGACG,0.461 log2 normalized fluorescence
7,CCGGCTGAAGACCTGTATTAATAGCTAAGATTACTATATCGACG,0.0334 log2 normalized fluorescence
8,CCGGCTGACACGTGTACTTAATAGCTAAGATTACTATATCGACG,0.823 log2 normalized fluorescence
9,CCGGCAATCACGTGGTATTAATAGCTAAGATTACTATATCGACG,0.75 log2 normalized fluorescence
10,CCGGCTCACATGTGGTATTAATAGCTAAGATTACTATATCGACG,0.918 log2 normalized fluorescence
11,CCGGCTCATACGTGGTATTAATAGCTAAGATTACTATATCGACG,0.558 log2 normalized fluorescence
12,CCGGCTGATCCCCCGTATTAATAGCTAAGATTACTATATCGACG,0.0512 log2 normalized fluorescence
13,CCGGCAGACACGCGATATTAATAGCTAAGATTACTATATCGACG,0.437 log2 normalized fluorescence
14,CCGGCTTTCACGTGGTATTAATAGCTAAGATTACTATATCGACG,0.847 log2 normalized fluorescence
15,CCGGCTGACACGTGGCCTTAATAGCTAAGATTACTATATCGACG,0.897 log2 normalized fluorescence
16,CCGGCTGAAAAGGGGTATTAATAGCTAAGATTACTATATCGACG,0.161 log2 normalized fluorescence
17,CCGGCAAACACGATGTTTTAATAGCTAAGATTACTATATCGACG,0.827 log2 normalized fluorescence
18,CCGGCAAGTTTAAGCCGTTAATAGCTAAGATTACTATATCGACG,0.00903 log2 normalized fluorescence
19,CCGGCTTAAACGTGTTATTAATAGCTAAGATTACTATATCGACG,0.426 log2 normalized fluorescence
20,CCGGCTGACACGAGATATTAATAGCTAAGATTACTATATCGACG,0.491 log2 normalized fluorescence
21,CCGGCTGACACGTGTTTTTAATAGCTAAGATTACTATATCGACG,0.847 log2 normalized fluorescence
22,CCGGCTGGCACGTGGCATTAATAGCTAAGATTACTATATCGACG,0.721 log2 normalized fluorescence
23,CCGGCTGAACGAAAGTATTAATAGCTAAGATTACTATATCGACG,0.0903 log2 normalized fluorescence

row,Sequence,binding signal
1,CCGGCTGACGCTTTGTATTAATAGCTAAGATTACTATATCGACG,0.148 log2 normalized fluorescence
2,CCGGCTGGCACGTGGGATTAATAGCTAAGATTACTATATCGACG,0.708 log2 normalized fluorescence
3,CCGGCTGAACTCGAGTATTAATAGCTAAGATTACTATATCGACG,0.253 log2 normalized fluorescence
4,CCGGCTGAGGTCGCGTATTAATAGCTAAGATTACTATATCGACG,0.0221 log2 normalized fluorescence
5,CCGGCTGAGTTGTGGTATTAATAGCTAAGATTACTATATCGACG,0.0821 log2 normalized fluorescence
6,CCGGCTGACACGTGTAATTAATAGCTAAGATTACTATATCGACG,0.708 log2 normalized fluorescence
7,CCGGCCGACACGCGGTTTTAATAGCTAAGATTACTATATCGACG,0.82 log2 normalized fluorescence
8,CCGGCGGCCACGTGGTATTAATAGCTAAGATTACTATATCGACG,0.783 log2 normalized fluorescence
9,CCGGCTGTCCCCTGGTATTAATAGCTAAGATTACTATATCGACG,-0.00889 log2 normalized fluorescence
10,CCGGCTGACACGTGCATTTAATAGCTAAGATTACTATATCGACG,0.894 log2 normalized fluorescence
11,CCGGCTGACACGTGACCTTAATAGCTAAGATTACTATATCGACG,0.633 log2 normalized fluorescence
12,CCGGCTCACACGTGGTTTTAATAGCTAAGATTACTATATCGACG,0.78 log2 normalized fluorescence
13,CCGGCTGATGGGCAGTATTAATAGCTAAGATTACTATATCGACG,0.0215 log2 normalized fluorescence
14,CCGGCCGACACGTGGTATTAATAGCTAAGATTACTATATCGACG,1.07 log2 normalized fluorescence
15,CCGGCTGACACACGGTCTTAATAGCTAAGATTACTATATCGACG,0.354 log2 normalized fluorescence
16,CCGGCTGACGCGTCGTATTAATAGCTAAGATTACTATATCGACG,0.46 log2 normalized fluorescence
17,CCGGCTGAGGGAGAGTATTAATAGCTAAGATTACTATATCGACG,-0.0403 log2 normalized fluorescence
18,CCGGCTGAGTACCTGTATTAATAGCTAAGATTACTATATCGACG,0.076 log2 normalized fluorescence
19,CCGGCTTACACGTGGTCTTAATAGCTAAGATTACTATATCGACG,0.679 log2 normalized fluorescence
20,CCGGCTGACCCGTGGTTTTAATAGCTAAGATTACTATATCGACG,0.466 log2 normalized fluorescence
21,CCGGCTGATACGTGGTATTAATAGCTAAGATTACTATATCGACG,0.341 log2 normalized fluorescence
22,CCGGCTTGCACGTGGTTTTAATAGCTAAGATTACTATATCGACG,0.716 log2 normalized fluorescence
23,CCGGCTGATCGCTTGTATTAATAGCTAAGATTACTATATCGACG,-0.00084 log2 normalized fluorescence

row,Sequence,binding signal
1,CCGGCTGAAACAACGTATTAATAGCTAAGATTACTATATCGACG,0.159 log2 normalized fluorescence
2,CCGGCTGACACGTGGGGTTAATAGCTAAGATTACTATATCGACG,1 log2 normalized fluorescence
3,CCGGCTGACAGCAAGTATTAATAGCTAAGATTACTATATCGACG,0.286 log2 normalized fluorescence
4,CCGGCTGAGACGCGGTTTTAATAGCTAAGATTACTATATCGACG,0.131 log2 normalized fluorescence
5,CCGGCAGATACGTGGTGTTAATAGCTAAGATTACTATATCGACG,0.257 log2 normalized fluorescence
6,CCGGCAATCTAGTCTACTTAATAGCTAAGATTACTATATCGACG,0.0163 log2 normalized fluorescence
7,CCGGCAGACACGTCGTATTAATAGCTAAGATTACTATATCGACG,0.32 log2 normalized fluorescence
8,CCGGCTTAATCGTGGTATTAATAGCTAAGATTACTATATCGACG,0.374 log2 normalized fluorescence
9,CCGGCCGACGCGTGGTATTAATAGCTAAGATTACTATATCGACG,0.626 log2 normalized fluorescence
10,CCGGCTATTACGTGGTATTAATAGCTAAGATTACTATATCGACG,0.323 log2 normalized fluorescence
11,CCGGCAGACATGTGGTGTTAATAGCTAAGATTACTATATCGACG,0.734 log2 normalized fluorescence
12,CCGGCTGACACGTGCCCTTAATAGCTAAGATTACTATATCGACG,0.7 log2 normalized fluorescence
13,CCGGCTGACACGTGTCCTTAATAGCTAAGATTACTATATCGACG,0.926 log2 normalized fluorescence
14,CCGGCTGACACGCGCTATTAATAGCTAAGATTACTATATCGACG,0.811 log2 normalized fluorescence
15,CCGGCTGCCACGACGTATTAATAGCTAAGATTACTATATCGACG,0.371 log2 normalized fluorescence
16,CCGGCTGATCATTTGTATTAATAGCTAAGATTACTATATCGACG,0.247 log2 normalized fluorescence
17,CCGGCCGACACGTCGTATTAATAGCTAAGATTACTATATCGACG,0.338 log2 normalized fluorescence
18,CCGGCTGACAAGTGGGATTAATAGCTAAGATTACTATATCGACG,0.302 log2 normalized fluorescence
19,CCGGCTGAAAGCATGTATTAATAGCTAAGATTACTATATCGACG,0.491 log2 normalized fluorescence
20,CCGGCCGACACGTGCTTTTAATAGCTAAGATTACTATATCGACG,0.852 log2 normalized fluorescence
21,CCGGCTGACGCACTGTATTAATAGCTAAGATTACTATATCGACG,0.457 log2 normalized fluorescence
22,CCGGCTCACACGATGTATTAATAGCTAAGATTACTATATCGACG,0.603 log2 normalized fluorescence
